# Measles CPE: protection of cells from measles virus; Measles virus-infected cells, CPE protection, absorbance; protection (pct of control), % at 4 µM; 140,000 compounds, 1.5% hits; AID 841; in the data active = protection mostly above about 24%, no sharp cut-off; inactive = mostly below about 26%
# sdo1 growth: sdo1-depleted yeast growth rescue; S. cerevisiae sdo1-depleted JHY4D growth rescue, OD600 30 h; active compounds read high; pdr5 snq2 efflux-pump mutant strain; z-score at 10 µM; 140,000 compounds, 0.21% hits; AID 817;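 active = z-score above 3 at both the 24 hr and the 30 hr optical density reads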
# sEH inh: blocks human soluble epoxide hydrolase activity. AID 707. inhibition, % at 2 µM. recombinant human sEH enzymatic activity assay. 91,000 compounds, 0.34% hits; in the data active = inhibition above about 80%
# Target sequence (P34913 whole entry, looked up): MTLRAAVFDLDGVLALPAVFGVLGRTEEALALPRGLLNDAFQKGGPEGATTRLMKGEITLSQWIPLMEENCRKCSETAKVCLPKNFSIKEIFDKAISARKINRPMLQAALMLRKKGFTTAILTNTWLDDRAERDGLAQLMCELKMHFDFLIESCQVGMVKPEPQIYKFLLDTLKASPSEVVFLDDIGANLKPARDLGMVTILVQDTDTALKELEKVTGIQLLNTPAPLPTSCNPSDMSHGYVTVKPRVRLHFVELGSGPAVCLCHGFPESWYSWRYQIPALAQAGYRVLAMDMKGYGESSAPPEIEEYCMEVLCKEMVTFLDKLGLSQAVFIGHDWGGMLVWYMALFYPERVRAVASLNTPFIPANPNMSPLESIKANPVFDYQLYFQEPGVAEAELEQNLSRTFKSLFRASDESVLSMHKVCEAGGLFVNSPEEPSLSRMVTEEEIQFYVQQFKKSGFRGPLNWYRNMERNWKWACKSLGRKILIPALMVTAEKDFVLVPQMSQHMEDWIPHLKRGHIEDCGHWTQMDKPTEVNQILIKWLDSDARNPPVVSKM
# sEH act: activators of human soluble epoxide hydrolase; purified human sEH enzymatic activity, activator screen; activation, % at 2 µM; 91,000 compounds, 0.04% hits; AID 717; in the data active = activation above about 37%
# A number is an active result; n = inactive; x = not tested or not shown. Sampled rows, rich in hits. Any-hit rate of the full collection: about 1.9%.
SMILES,Measles CPE,sdo1 growth,sEH inh,sEH act
CSc1cccc(NC(=O)Cn2cccc2)c1,79.8,n,n,n
N#Cc1c(-c2ccccc2)cc(-c2ccccc2)nc1SCc1nnc(-c2ccccc2)o1,n,n,n,n
CC(=O)NCCn1c(SCc2cc(F)ccc2F)nc2ccccc2c1=O,41,n,n,n
COc1ccc(C(=O)/C=C/c2ccc(N3CCCCC3)c([N+](=O)[O-])c2)cc1,n,n,x,x
Cc1cc(NC(=O)COc2ccc(N(C)S(=O)(=O)c3ccccc3)cc2)no1,64,n,x,x
O=C(COc1ccc(/C=N/NC(=O)c2ccccc2)cc1)Nc1ccc([N+](=O)[O-])cc1,n,n,n,n
O=[N+]([O-])c1cc(/C=N/O)ccc1Sc1ccccc1,n,n,n,n
O=C(O)CCNS(=O)(=O)c1ccc2c(c1)Cc1ccccc1-2,n,n,n,n
COc1ccccc1NS(=O)(=O)c1cccc(C(=O)N/N=C(\C)c2ccc(-n3ccnc3)cc2)c1,n,n,82,n
CC(=O)N(CCCN1CCOCC1)Cc1ccncc1,57,n,n,n
O=C(Oc1ccccc1[N+](=O)[O-])c1cccnc1,29,n,n,n
Cc1ccc2nc3c(cc2c1)c(NC(=O)c1cccnc1)nn3C,n,n,x,x
Cc1cc(=O)oc(C)c1C(=O)NCCCN1CCN(c2ccc(F)cc2)CC1,42.6,n,n,n
CNCCOc1nc(N2CCOCC2)nc(C)c1[N+](=O)[O-],56,n,x,x
Nc1cc(C(=O)O)ccc1N1CCCCC1,n,n,n,n
COc1ccc(-n2ncc3c(NCCCn4ccnc4)ncnc32)cc1,66,n,x,x
[O-]/[N+](=C\c1ccc(OC(F)F)cc1)c1ccccc1,42,n,n,n
O=C(NS(=O)(=O)c1ccc(NC(=O)C2CCCO2)cc1)c1ccccc1 (configuration not stated),n,n,n,n
O=C(NCCF)[C@H]1C[C@@H]1[C@H](NP(=O)(c1ccccc1)c1ccccc1)c1ccccc1,n,n,x,x
Cc1ccc(N=Cc2c(C)[nH]n(-c3nc4ccccc4[nH]3)c2=O)cc1,n,n,x,x
CS(=O)(=O)N1CCN(C(=O)c2csc3ccccc23)CC1,61,n,n,n
CCC(C)(C)n1nnnc1C(c1ccc2ncccc2c1)N1CCCCCC1 (configuration not stated),n,n,n,n
O=C1CCC/C1=c1\s/c(=C\c2cccnc2)c(=O)n1-c1ccccc1,28,n,x,x
CC(NC(=O)c1ccc(F)cc1)c1ccccc1 (configuration not stated),37.6,n,n,n
O=C(Nc1ccc2c(c1)nc1n2CCN(C2CCCCC2)C1)NC1CCCCC1,n,n,89.3,n
SMILES,Measles CPE,sdo1 growth,sEH inh,sEH act
COc1ccc(/C=C/C(=O)NC(=S)Nc2cc3oc4ccccc4c3cc2OC)cc1,n,n,x,x
COc1cc(NC(=O)c2ccc(COCC(F)(F)F)cc2)cc(OC)c1OC,30,n,n,n
COC(=O)c1ccccc1NC(=O)C1CCCCC1C(=O)O (configuration not stated),n,n,n,n
CCOc1nc(N2CCOCC2)nc(C)c1[N+](=O)[O-],n,n,x,x
CCOc1ccc2c(c1)C(c1ccc(C)cc1)=NNC(c1ccc(OC)cc1)=N2,n,n,n,n
CC(=O)OC(C#CCN1CCOCC1)c1ccccc1 (configuration not stated),46,n,n,n
Cc1cccc(OCC(=O)NNC(=O)c2cc3ccccc3oc2=O)c1,43,n,n,n
CC1(C2(O)CC(c3ccccc3)ON2)CCCCC1 (configuration not stated),29,n,n,n
Cc1ccccc1NC(=O)CCSc1nnnn1-c1ccccc1,n,n,n,n
CCN(CC)c1nc(OCCNC(=O)Nc2ccccc2)nc(N(CC)CC)n1,n,n,n,n
O=C(CSCc1ccc(Cl)cc1)N/N=C/c1ccccc1,n,n,n,n
CCCC(=O)Nc1nc(-c2ccccc2)ns1,n,n,x,x
O=c1/c(=C\c2cccnc2)sc2nc3ccccc3n12,n,n,n,n
O=C(NC1CCCCC1)N1CCC(n2cnc3ccccc32)CC1,76.0,n,n,n
CN1CN(C)c2cccc3cccc1c23,n,n,n,n
